Several values for one entry are separate records, joined by “and”; a condition that tells them apart may be missing. Equal entries are not always repeated. The whole screen tested about 390,000 compounds, of which about 4,000 (1%) were called active. Where a call stands in place of a potency, no number is given. Another 7% or so got no clear call; they are omitted. The call rests on the fitted dose curve; in most records, active means well fitted inhibition curve with a large enough effect; inconclusive means small, poorly fitted or top-dose-only effect, or another doubt; inactive means no such curve, though single readings can be large or run the other way. The sample as a whole holds a higher share of actives than the screen did. More than one record can exist for a structure, and the calls need not agree.
Biological target: DNA polymerase iota (Homo sapiens) (UniProt Q9UNA4)
Assay: qHTS for Inhibitors of Polymerase Iota
Conditions: Pol iota fluorescent replication assay, 10 min; series mostly up to 115 µM
How it was run: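 Pol iota at 10 nM preincubated 15 min with compounds at room temperature; reaction started with fluorescent substrate, 50 nM final. Fluorescence read kinetically at 0 and 10 min; buffer-only wells as negative control.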
Potency means the concentration at half of the fitted maximal effect.

Chain of DNA polymerase iota (Homo sapiens) (Q9UNA4 whole entry, looked up): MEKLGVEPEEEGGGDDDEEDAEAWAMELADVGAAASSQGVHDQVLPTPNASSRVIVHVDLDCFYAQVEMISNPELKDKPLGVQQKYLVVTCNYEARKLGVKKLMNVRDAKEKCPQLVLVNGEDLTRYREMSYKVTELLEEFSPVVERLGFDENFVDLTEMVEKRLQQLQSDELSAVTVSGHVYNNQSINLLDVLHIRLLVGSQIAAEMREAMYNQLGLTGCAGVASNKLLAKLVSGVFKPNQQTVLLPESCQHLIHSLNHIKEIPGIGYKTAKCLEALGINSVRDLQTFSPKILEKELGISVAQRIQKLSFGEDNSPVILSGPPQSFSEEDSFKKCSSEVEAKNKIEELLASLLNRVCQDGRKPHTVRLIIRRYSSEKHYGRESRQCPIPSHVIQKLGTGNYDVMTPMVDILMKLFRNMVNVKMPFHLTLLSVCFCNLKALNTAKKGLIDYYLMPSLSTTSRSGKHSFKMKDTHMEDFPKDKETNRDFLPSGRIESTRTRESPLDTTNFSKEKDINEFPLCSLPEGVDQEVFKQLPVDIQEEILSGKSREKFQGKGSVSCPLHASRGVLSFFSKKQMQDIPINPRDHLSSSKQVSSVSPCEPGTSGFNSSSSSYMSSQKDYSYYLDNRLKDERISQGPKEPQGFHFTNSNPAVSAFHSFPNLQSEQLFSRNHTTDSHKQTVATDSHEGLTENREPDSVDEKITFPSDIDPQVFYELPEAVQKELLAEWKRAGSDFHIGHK

| SMILES | Potency |
| --- | --- |
| Cc1cc(C)c2nc(N3CCC(C(=O)NCCN4CCOCC4)CC3)sc2c1 | inactive |
| COc1ccc(NC(=O)COc2ccc(C(=O)OCC(=O)N(C)C3CCS(=O)(=O)C3)cc2OC)cc1 (stereo not drawn) | inactive |
| CCOC(=O)c1c(SCC(=O)Nc2cccc(C)c2C)nc(=O)[nH]c1C | inactive |
| CCC(=O)N1CCc2cc(Br)cc(S(=O)(=O)CCC(=O)NCc3ccccc3OC)c21 | inactive |
| CC(=O)c1cc(C#N)c(SCC(=O)Nc2nccs2)nc1C | inactive |
| CCC(=O)Nc1cccc(C(=O)OCc2cc(=O)n3nc(CC)sc3n2)c1 | inactive |
| COc1ccc(-c2cn3nc(N4CCCC(C(=O)NCCCOC(C)C)C4)sc3n2)cc1 (stereo not drawn) | inactive |
| CCOC(=O)c1c(C)[nH]c(C)c1S(=O)(=O)N(C)CC(=O)N1CCN(c2ccccc2)CC1 | inactive |
| Cc1[nH]c2ccccc2c1C(=O)C(=O)N(C)c1ccccc1 | inactive |
| CCCC(=O)N1c2ccc(-c3csc(N)n3)cc2CC1C (stereo not drawn) | inactive |
| Cc1ccc2[nH]c3c(=O)n(CC(=O)NC(C)C)ncc3c2c1 | inactive |
| O=C(Nc1ccccc1C(F)(F)F)c1nc(S(=O)(=O)Cc2ccccc2F)ncc1Cl | inactive |
| O=C(COC(=O)/C=C/c1ccc(Br)o1)Nc1cccc(S(=O)(=O)N2CCOCC2)c1 | 20 µM (active) |
| O=C(COc1ccccc1C(=O)Nc1ccccc1)Nc1cccc(F)c1 | inactive |
| CN1CCN(/[N+]([O-])=N/Oc2ccc([N+](=O)[O-])cc2[N+](=O)[O-])CC1 | inactive |
| Cc1c(C)n(Cc2ccc(Cl)cc2)c2ccc(C(=O)N3CCN(c4ccccc4F)CC3)cc12 | inactive |
| Cc1nc(C)c(C(=O)N(c2ccc(C)c(C)c2)C(C(=O)NCc2ccco2)c2ccccc2)s1 (stereo not drawn) | 79.4 µM (active) |
| COc1ccc2[nH]c3c(C)c4cc[n+](C)cc4c(C)c3c2c1 | 12.6 µM (active) |
| Cc1cccc(-n2ccnc2SCC(=O)Nc2cccc3ccccc23)c1C | inactive |
| Cc1ccccc1OCc1nc2c3cnn(-c4ccccc4F)c3ncn2n1 | inactive |
| COc1cc2nc(C#Cc3nc4cc(OC)c(OC)cc4[nH]3)[nH]c2cc1OC | inactive |
| O=C(OCN1C(=O)c2ccccc2C1=O)/C(=C\c1ccco1)NC(=O)c1ccccc1 | inactive |
| CN(C(=O)COC(=O)c1cc(-c2ccco2)nc2ccccc12)C1CCS(=O)(=O)C1 (stereo not drawn) | 3.55 µM (active) |
| Cc1cccc(C)c1NC(=O)COC(=O)c1ccccc1O | inactive |
| CN1CCN(/N=C2/C(=O)Nc3ccc([N+](=O)[O-])cc32)CC1 | inactive |

| SMILES | Potency |
| --- | --- |
| CCOc1ccc(NC(=O)c2cc3c(=O)n(Cc4cccs4)ccc3nc2C)cc1 | inactive |
| CCCCN(CC)CCCNC(=O)c1nn(C)c2c1CS(=O)(=O)c1ccccc1-2 | inactive |
| Cc1ccccc1C(=O)NCc1nc(-c2ccc(Cl)cc2)no1 | inactive |
| O=S(=O)(NCc1ccco1)c1cnc(Cl)c(Cl)c1 | inactive |
| Cc1ccc(-c2nc(=N)sn2Cc2ccccc2)cc1 | inactive |
| Cc1ccc(-n2ncc3c(=O)n(Cc4cccc(C(F)(F)F)c4)cnc32)cc1C | inactive |
| NC1=NC(c2cc(F)cc(F)c2)n2c(nc3ccccc32)N1 (stereo not drawn) | inactive |
| COc1ccc(Nc2cc(C(=O)NCCCN(C)c3ccccc3)c3ccccc3n2)c(OC)c1 | inactive |
| COC(=O)c1ccccc1NC(=O)Cn1c(=O)n(-c2cccc(C(F)(F)F)c2)c(=O)c2c(C)c(C)sc21 | inactive |
| O=C(CSCc1cnn(-c2ccccc2)c1-n1cccc1)NCc1ccccc1Br | inactive |
| Cc1cc(C(=O)Nc2ccc(C)c(S(=O)(=O)N3CCOCC3)c2)c2ccccc2n1 | inactive |
| Clc1cccc[n+]1CCCC[n+]1ccccc1Cl | inactive |
| Nc1ccc(/C=C/c2ccnc3ccccc23)c([N+](=O)[O-])c1 | inactive |
| Cc1ccc(OCC(=O)OCc2cc(=O)n3nc(C4CC4)sc3n2)cc1 | 89.1 µM (active) |
| Fc1ccc(Nc2nc(SCc3ccccc3Cl)nc3ccccc23)cc1 | 79.4 µM (active) |
| O=C(COC(=O)c1cccc(Br)c1)Nc1cccc2c1C(=O)c1ccccc1C2=O | inactive |
| COc1cc(N/C=C2\CC(=O)NC(C)=C2C#N)cc(OC)c1OC | 10 µM (active) |
| O=C(Nc1ccc(F)cc1F)c1ccc2c(=O)n3c(nc2c1)CCCCC3 | inactive |
| CCN(CC)C(=O)CSc1nc2ccsc2c(=O)n1Cc1ccccc1Cl | inactive |
| Cc1ccc(C)c(NC(=O)C2Cc3ccccc3CN2C(=O)OCc2ccccc2)c1 (stereo not drawn) | inactive |
| CC(NC(=O)c1ccc(N2CCNCC2)c([N+](=O)[O-])c1)C12CC3CC(CC(C3)C1)C2 (stereo not drawn) | inactive |
| Cc1ccc(NC(=O)Cn2c(=O)n(-c3ccccc3)c(=O)c3c4c(sc32)CCCC4)cc1 | inactive |
| Cc1noc(C)c1S(=O)(=O)Nc1ccc(C(=O)N2CCN(c3ccc(F)cc3)CC2)cc1 | 79.4 µM (active) |
| CCCCOc1ccc(C(=O)NO)cc1 | inactive |
| O=C(NCCS(=O)(=O)N1CCN(c2ccc(F)cc2)CC1)c1ccccc1Br | inactive |

| SMILES | Potency |
| --- | --- |
| COc1ccc(N2CCN(S(=O)(=O)c3ccc4c(c3)NC(=O)C(C)C(=O)N4)CC2)cc1 (stereo not drawn) | inactive |
| O=C(O)c1cccnc1NC1CCCC1 | 89.1 µM (active) |
| CC(=O)Nc1ccc(S(=O)(=O)NC2(C(F)(F)F)C(=O)NC(C)=C2C#N)cc1 (stereo not drawn) | 22.4 µM (active) |
| COc1ccc(-c2c(C)c3ccc(O)c(CN4CCN(C)CC4)c3oc2=O)cc1OC | inactive |
| COc1ccc(CCn2c3c(c(=O)[nH]c2=S)CN(C(C)C)CN3)cc1OC | inactive |
| CSc1nc(-c2ccccc2Cl)nc2c1Cc1c(CO)cnc(C)c1O2 | inactive |
| Cc1ccc(NC(=O)Cn2nnc3sc4c(c3c2=O)CCC(C)C4)cc1 (stereo not drawn) | inactive |
| CSc1n[nH]c(-c2ccco2)n1 | inactive |
| CCOC(=O)c1[nH]c(C)c(CCC(=O)N2CCN(c3ccccc3)CC2)c1C | inactive |
| Cc1nn2c(=O)cc(COC(=O)c3ccccc3NC(=O)COc3ccccc3C)nc2s1 | inactive |
| COc1cc(Cl)ccc1Nc1ncc(C(=O)N2CCN(c3ccccc3OC)CC2)c2ccccc12 | inactive |
| CN(C)c1ccc(/C=C/c2sc3ccccc3[n+]2C)cc1 | 79.4 µM (active) |
| Cc1nc2nc(SCC(=O)NCc3ccco3)nn2c(C)c1Cc1ccccc1 | 50.1 µM (active) |
| O=C(Cn1cnc2ccccc2c1=O)NNC(=O)c1ccccc1F | inactive |
| O=C(O)CCCCCCCCc1cn(CN2C(=O)c3ccccc3C2=O)nn1 | inactive |
| CCCn1c2ccccc2c2cnn(CC(=O)N3CCCC(C(=O)OCC)C3)c(=O)c21 (stereo not drawn) | inactive |
| O=C(CSc1ccccc1)Nc1cccc(S(=O)(=O)N2CCOCC2)c1 | inactive |
| CCCCC(=O)Nc1nnc(S(=O)(=O)N(C)Cc2ccco2)s1 | inactive |
| COc1ccc(OC)c(NC(=O)/C=C/c2ccc(C)o2)c1 | inactive |
| COc1ccccc1/C=C/C=N/n1c(-c2ccc(Cl)cc2Cl)n[nH]c1=S | inactive |
| Cc1ccc(Cl)cc1NC(=O)Cc1ccc(-n2c(C)nc3cccnc32)cc1 | inactive |
| Cc1cccc(Cc2c(C)nc3nc(SCc4ccccc4Cl)nn3c2C)c1 | inactive |
| CCOC(=O)c1c(NC(=O)Cc2coc3ccc(CC)cc23)sc2c1CCC2 | inactive |
| Oc1ccc(-c2nc3ccc(Cl)cn3c2Nc2ccc3c(c2)OCO3)cc1 | inactive |
| Cc1cccn2c(=O)c3cc(C(=O)NC(C)c4ccccc4)c(=N)n(CCCO)c3nc12 (stereo not drawn) | inactive |

| SMILES | Potency |
| --- | --- |
| Cc1ccc(N(CC(=O)NCC(C)c2ccccc2)S(=O)(=O)N(C)C)cc1 (stereo not drawn) | inactive |
| CCOC(=O)c1c(C)[nH]c2c1-c1ccccc1C(=O)C2=O | 1.41 µM (active) |
| Cc1cc2occ(CC(=O)NNC(=O)c3ccccc3F)c2cc1C | inactive |
| Cc1c(NC(=O)Cc2ccccc2)cccc1-c1nc2cccnc2s1 | inactive |
| CN(Cc1ccccc1)c1ccc(/C=C/c2ccnc3ccccc23)cc1 | inactive |
| Cc1ccc(OCC(=O)OCc2cc(=O)n3nc(C4CC4)sc3n2)cc1C | inactive |
| Oc1c(CN2CCOCC2)ccc(CN2CCOCC2)c1O | 10 µM (active) |
| CCc1nc2nc(C)cc(Nc3ccc(F)c(Cl)c3)n2n1 | inactive |
| O=C(CSc1nc(Nc2ccc(F)c(F)c2)c2ccccc2n1)c1ccc(Cl)cc1 | inactive |
| Cc1ccc(-c2ccc(CCC(=O)O)n2-c2ccc(C(N)=O)cc2)cc1 | inactive |
| Cc1ccc(-c2nc3ccccn3c2Nc2ccc(F)cc2)o1 | inactive |
| CC(=O)c1ccc(NC(=O)c2nc3nc(C)cc(C(F)F)n3n2)cc1 | inactive |
| O=C1/C(=C/c2coc3ccc(O)cc3c2=O)SC(=S)N1c1ccccc1 | inactive |
| O=C(c1cnn2c1NC(=C1CC1)C=C2C(F)F)N1CCc2ccccc2C1 | inactive |
| O=c1c2c(-c3ccccc3)ccnc2[nH]n1-c1ccccc1 | inactive and 89.1 µM (active) |
| CC(C)c1ccc(Nc2nnc(SCC(=O)c3nnc(-c4ccccc4)o3)s2)cc1 | 22.4 µM (active) |
| Cc1ccc(/C=C/C(=O)Nc2ccc([N+](=O)[O-])c(NC(=O)/C=C/c3ccc(C)o3)c2)o1 | 25.1 µM (active) |
| CCOc1ccc(NC(=O)c2ccc(NC(=O)CN3C(=O)C(=O)N(CC(C)C)C3=O)cc2)cc1 | inactive |
| CCOc1ccc(CNC(=O)C2CCN(c3nnc(-n4cccc4CNc4ccc(C)cc4)s3)CC2)cc1OC | inactive |
| Cc1ccc2nc(COc3cccc(NC(=O)c4cccc(Cl)c4)c3)cc(=O)n2c1 | 89.1 µM (active) |
| CCCCc1nn2c(=O)cc(COC(=O)c3cccc(NC(=O)COc4ccccc4)c3)nc2s1 | inactive |
| CCOc1ccccc1C(=O)NCc1ccc2c(c1)CCN2C(=O)c1ccc(F)cc1 | inactive |
| O=C(COC(=O)c1cccnc1Cl)NC(=O)NC1CCCCC1 | inactive |
